From publication PMC13494018
Unmarked numbers belong to inactive results. How the calls were made is not given here.

B1: design_486_d4f32670-1303-4d79-8413-1b14cb3eff50_1137_dldesign_0_cycle1_af2pred (protein)
chain: MEEAEEVMRRTFELAREARELRAEAERLAKLAEESGEAAPEAAAARAKAEEKVAEARRLGEEYPGAAALAEGTLAG
B2: design_486_d4f32670-1303-4d79-8413-1b14cb3eff50_969_dldesign_0_cycle1_af2pred (protein)
chain: AQAERDAAARKIAAAHLNHAAKVAEALAKEAKDPKVKKKLKEAAKKAKELAKEAAKGNAAEAGEKAVEAAKLLAEARRLYEEDK
B3: design_486_d4f32670-1303-4d79-8413-1b14cb3eff50_1067_dldesign_0_cycle1_af2pred (protein)
chain: ANAAQIKAAAQAAYKSAKEIAEEALELAKEGKKEEAEKKLKGAEKLGEIAAALAAQYGAAGDPAEGAALAKDIKEYLKEAKKELEKL
B4: design_486_d4f32670-1303-4d79-8413-1b14cb3eff50_4_dldesign_0_cycle1_af2pred (protein)
chain: REEKVEEARRLAQRALNAASKAVVGITSGSLSPEEIQALIDEATEALERAKELAPYATPAVREAIELAEALLQQAKEL
B5: design_391_ca6baf5d-2451-47ba-bffc-fc886679966a_2026_dldesign_0_cycle1_af2pred (protein)
chain: AAKEALEKAKEKAEEIKAIADDVAKKAAAGTITPEEVAAALAKAIELAKEASEYLKEVPEAEAEEIAREVNAAMAKLNKAAVKALA
B6: design_391_ca6baf5d-2451-47ba-bffc-fc886679966a_2389_dldesign_0_cycle1_af2pred (protein)
chain: GKEEEAKEAVERARELAKKMIEEAEKAAKEDLGKAIEVLKKGNEELLELAEEAEELDPEAGEEIRELATQAISEAVKKMVAIQLAK
B7: design_486_d4f32670-1303-4d79-8413-1b14cb3eff50_760_dldesign_0_cycle1_af2pred (protein)
chain: EAEEAARRARELAERARAARDAGLADPAKANEALGVALDAMRELAEIAERYPEVAEVAREAARVAAEAATALAKQAAAYYAAQRA
B8: design_391_ca6baf5d-2451-47ba-bffc-fc886679966a_2271_dldesign_0_cycle1_af2pred (protein)
chain: AAAEKEKEAEAKELFEKARKLAAEAAKLAVKAVGLSEEAYQLANEALQYAIEALEIVSAGEDLEKAKELLEKAQEKLKKATELVKKL
B9: design_486_d4f32670-1303-4d79-8413-1b14cb3eff50_1043_dldesign_0_cycle1_af2pred (protein)
chain: AAEKEAEAARLERLMQAYVAAAMAGAARVTGNEATAAAQLAKARALDPEVAGELEAAVLADPQAALAEALERARAAEERLRALREE
B10: design_486_d4f32670-1303-4d79-8413-1b14cb3eff50_521_dldesign_0_cycle1_af2pred (protein)
chain: DAAALAARTARAIRDQAVRTVAAEEGPEAAEIARAAGEAVLAGDFEEGRRLAERVGRARAFVLSNVESIALLVEG
B11: design_486_d4f32670-1303-4d79-8413-1b14cb3eff50_440_dldesign_0_cycle1_af2pred (protein)
chain: AGKEIAKKMGKAVAERLAKQAPSVAEEAKKAAEAIEKGDYEEAKKEAEKALEIGKKNPKEYKVVKAGVETLKVLADAIAAS
B12: design_486_d4f32670-1303-4d79-8413-1b14cb3eff50_721_dldesign_0_cycle1_af2pred (protein)
chain: MNLYESTLLVAEGAIQTAQQAAELATDPAIKAQAKELKERAQEIRDRVKARGTATNEEGQEAVRLLNQASKLLAQAK
B13: design_391_ca6baf5d-2451-47ba-bffc-fc886679966a_2408_dldesign_0_cycle1_af2pred (protein)
chain: SAAAVAAALAAAEASVKTAERFAEEAEKAVDDPERATRLGESARQNIEVALALADDAAATDPAAAPKAAEIKKRAEEVRKRIEEVLKK
B14: design_486_d4f32670-1303-4d79-8413-1b14cb3eff50_819_dldesign_0_cycle1_af2pred (protein)
chain: SLEELRRKAVRKAQEAMATASKVAIAAKAAGDAATAAKANELLVKAQEALKEAVEGKNVEEALRRAEELLEEAKKLAKE
B15: design_486_d4f32670-1303-4d79-8413-1b14cb3eff50_567_dldesign_0_cycle1_af2pred (protein)
chain: DTVVANALAAQLVLEAIGLAAAGNIEEALKKLREAAKVASPESAAVLEAAARTIAEEGLPPEEAVAVFNAALAVVQKNAIAAA
B16: design_486_d4f32670-1303-4d79-8413-1b14cb3eff50_103_dldesign_0_cycle1_af2pred (protein)
chain: AEAEEFAEKAKEKAKEAVKVYAKDPEAGAAKLNALQAEAARKAIADPRYNPALAAVVEEALKANEVAKAA
B17: design_391_ca6baf5d-2451-47ba-bffc-fc886679966a_2338_dldesign_0_cycle1_af2pred (protein)
chain: AEAAKQAALNTAGILAATVGAEAAAAAGLEAITVYGASIGDVLKATTTIASATSPQARANATRAVALISRALIAS
B18: design_486_d4f32670-1303-4d79-8413-1b14cb3eff50_973_dldesign_0_cycle1_af2pred (protein)
chain: DPAERAAEFRRRAEEVAAIYLAAAQANPAMAPVMAANVLATMRAWAAVWADNPAVAAAALEVGREAAARIA
B19: design_486_d4f32670-1303-4d79-8413-1b14cb3eff50_300_dldesign_0_cycle1_af2pred (protein)
chain: SELDEELLERAKRLLETAKAAGAAGDKETVQQALGEAVELAAEAQRHRDVVSEETWQAIQQALNTAAQHAIAL

These binders were tested against CD276, Q5ZPR3.
CD276, Q5ZPR3, sequence (Q5ZPR3 whole entry): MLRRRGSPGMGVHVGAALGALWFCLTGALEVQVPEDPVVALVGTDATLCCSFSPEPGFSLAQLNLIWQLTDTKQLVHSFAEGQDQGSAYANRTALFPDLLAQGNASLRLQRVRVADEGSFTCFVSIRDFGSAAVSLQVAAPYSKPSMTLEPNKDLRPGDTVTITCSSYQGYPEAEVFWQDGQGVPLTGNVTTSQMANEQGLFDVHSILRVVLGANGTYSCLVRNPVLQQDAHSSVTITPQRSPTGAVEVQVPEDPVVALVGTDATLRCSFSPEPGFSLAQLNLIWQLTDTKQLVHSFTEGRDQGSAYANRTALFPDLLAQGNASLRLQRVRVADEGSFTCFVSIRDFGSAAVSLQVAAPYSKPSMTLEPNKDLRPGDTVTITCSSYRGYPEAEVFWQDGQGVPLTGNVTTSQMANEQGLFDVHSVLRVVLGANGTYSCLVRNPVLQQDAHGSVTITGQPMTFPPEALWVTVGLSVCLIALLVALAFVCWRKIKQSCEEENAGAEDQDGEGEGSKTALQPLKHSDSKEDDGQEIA

Binder	binding in a display sort
B1	not found
B2	not found
B3	not found
B4	not found
B5	not found
B6	not found
B7	not found
B8	not found
B9	binds (active)
B10	not found
B11	not found
B12	not found
B13	not found
B14	not found
B15	not found
B16	not found
B17	not found
B18	not found
B19	not found
